Only some compounds are listed: those with a hit (about 2.5% of all), similar ones and a draw of the others.
LASV entry inh: inhibitors of Lassa virus binding or cell entry; Lassa virus pseudotype entry inhibition, cell reporter; Potency, µM (titrated, usually from 37.9 µM), most hits filed as inhibitors; 300,000 compounds, 1.2% hits; AID 540256; calls by dose curve; tested in HEK293 cells; also: nearly all actives have a fitted effect of over 50% in size
Vaccinia mCherry: vaccinia inhibition (mCherry reporter) | Potency, µM (series often up to 36.5 µM), actives largely listed as inhibitors | 310,000 compounds, 0.63% hits | Vaccinia virus mCherry reporter infection, fluorescence | AID 720579; calls by dose curve; tested in A549 cells; also: nearly all actives have a fitted effect of over 35% in size
MARV entry inh: inhibitors of Marburg virus binding or cell entry; Marburg virus pseudotyped entry inhibition, cell reporter; Potency, µM (highest dose often 37.8 µM), actives largely listed as inhibitors; 300,000 compounds, 1.8% hits; AID 540276; calls by dose curve; tested in HEK293 cells
Vaccinia Venus: vaccinia inhibition (Venus reporter) | Potency, µM (doses to about 36.5 µM), actives largely listed as inhibitors | Vaccinia virus Venus reporter expression, fluorescence | 330,000 compounds, 0.46% hits; calls by dose curve; tested in A549 cells; also: nearly all actives have a fitted effect of over 30% in size
A number is an active result; i = inactive; ? = inconclusive; nt = no result shown; ! = a repeat was not active.

SMILES	LASV entry inh	Vaccinia mCherry	MARV entry inh	Vaccinia Venus
Cn1c(SCC(=O)NCC2CCCO2)nnc1-c1ccc(S(=O)(=O)N2CCCC2)cc1 (stereo not drawn)	i	i	i	i
O=S(=O)(c1ccc(OCC(O)CNC23CC4CC(CC(C4)C2)C3)c(Cl)c1)N1CCOCC1 (stereo not drawn)	i	i	2µM	i
CC(=O)c1ccc(-c2ccc3c4c(ccc3c2)OC(CNC(=O)C(C)N2CCOCC2)C4)s1 (stereo not drawn)	nt	i	nt	i
COc1ccccc1N1CCN(CCCCN2C(=O)CCC2=O)CC1	nt	i	nt	i
CCCS(=O)(=O)c1nnnn1-c1cccc(OC)c1	i	i	26µM	i
CCOC(=O)Nc1c[n+](N2CCOCC2)no1	nt	nt	i	nt
CN(CC(=O)Nc1cc([N+](=O)[O-])ccc1Cl)Cc1ccc(Br)cc1	i	i	i	i
COCCCN=Cc1c(C)[nH]n(-c2ccc(Br)c(C)c2)c1=O	11µM	i	?	i
Cc1ccsc1CN(C)CC(=O)Nc1ccc([N+](=O)[O-])cc1Cl	?	i	10µM	i
Cc1ccc2c(c1)c(C)c(C)n2CC(O)Cn1nnc2ccccc21 (stereo not drawn)	?	nt	21µM	nt
O=C(Cc1ccc2ccccc2c1)NO	nt	i	nt	i
CCOc1c(Br)cc(C(N)=O)cc1OCc1ccccc1	12µM	i	?	i
CC(C)c1ccc(N(C(=O)c2csnn2)C(C(=O)NC2CCCC2)c2cccnc2)cc1 (stereo not drawn)	1.6µM	i	i	i
CC1=CC[C@@H](COc2ccccc2)O[C@@]2(C1)C(=O)N(Cc1ccc(Br)cc1)c1ccccc12	nt	nt	i	nt
N=c1n(Cc2ccccc2)c2ccccc2n1CC(O)COc1ccccc1 (stereo not drawn)	?	nt	3.7µM	nt
C=CCCCN1C=C(C(=O)OCC)C(c2ccccc2)NC1=O (stereo not drawn)	nt	nt	i	nt
COc1ccc(OC)c(-c2csc(NC(=O)CSc3ccc(Br)cc3)n2)c1	7.9µM	i	i	i
CCOC(=O)C1CCN(Cc2cnc(Oc3ccc(C(C)(C)C)cc3)s2)CC1	9.2µM	nt	i	nt
Cc1cccc(CNC(=O)c2cnn(-c3nccc(-c4cccs4)n3)c2C2CC2)n1	nt	i	nt	i
COc1ccc(-c2cn3nc4c(nc3n2)CCCC4)cc1	?	nt	5.62µM	i
COc1ccc2nc(C)cc(N/N=C/c3ccccc3)c2c1	?	14.1µM	?	?
COC(=O)c1ccccc1N/C=C/C(=O)c1ccc(Br)cc1	i	i	i	i
COc1cccc(C(=O)NC2CC3CCCC(C2)N3CC(=O)Nc2ccccc2C(F)(F)F)c1 (stereo not drawn)	?	?	11µM	?
Cc1cc(C)c2sc(NC(=O)c3ccc([N+](=O)[O-])o3)nc2c1	nt	?	nt	11.2µM
NNC(=O)CSc1cccc2cccnc12	?	i	i	i
SMILES	LASV entry inh	Vaccinia mCherry	MARV entry inh	Vaccinia Venus
CN(C)c1ccc(/C=C2/CCCc3c2nc2ccccc2c3C(=O)O)cc1	nt	i	nt	i
CCCc1nn(C)c2c1[C@@H](c1cccnc1)C(C#N)=C(N)O2	nt	nt	i	nt
COc1ccc(C(=O)/C=C/C(=O)N(CC(=O)NCCC(C)C)Cc2cccs2)c(O)c1	?	nt	21µM	nt
CCC(C)[C@H]1CNCCN1CCc1cc(C(F)(F)F)cc(C(F)(F)F)c1 (stereo partly drawn)	nt	?	nt	16µM
COc1ccccc1CC(=O)Nc1ccc2nc(N3CCC(C)CC3)cc(C)c2c1	?	i	i	i
Cc1cc(C)c2nc(NC(=O)c3ccc([N+](=O)[O-])o3)sc2c1	?	10µM	i	?
CC1=CC[C@@H](C)O[C@@]2(C1)C(=O)N(Cc1ccc(Br)cc1)c1ccccc12	?	nt	i	nt
CC(C)c1nc(C(=O)N2CCOc3ccc(CN4CCN(c5ccccn5)CC4)cc3C2)cs1	nt	i	nt	i
COc1ccc(C(=O)C(CCC(CNC(C)(C)C)C(=O)c2ccc(OC)cc2)CNC(C)(C)C)cc1 (stereo not drawn)	4µM	13µM	2.1µM	11µM
CN(C)CCCN(C(=O)/C=C/c1cccs1)c1nc2ccc(F)cc2s1	i	?	8.9µM	i
COc1ccc(C(CCNCc2ccc(F)cc2)c2ccc(F)cc2)cc1 (stereo not drawn)	?	?	15µM	?
C#CCNC(=O)[C@H]1C=C(OC)C(=O)C[C@H]2c3ccccc3C[C@]12C	nt	nt	i	nt
CC1OC(OC2CC(O)C3(CO)C4C(O)CC5(C)C(C6=CC(=O)OC6)CCC5(O)C4CCC3(O)C2)C(O)C(O)C1O (stereo not drawn)	nt	0.0891µM	nt	?
O=C(Cc1cccc2ccccc12)NC(NC(=S)Nc1ccccc1Cl)C(Cl)(Cl)Cl (stereo not drawn)	?	i	5.6µM	i
COc1cc2nc(CN(CCO)C3CS(=O)(=O)CC3O)nc(N3CCCCC3)c2cc1OC (stereo not drawn)	nt	i	nt	i
COc1ccccc1N1CCN(CCCCNS(=O)(=O)c2cccc3c(N(C)C)cccc23)CC1	15µM	nt	7.1µM	nt
O=C(NCCc1ccccc1)C(c1cccs1)N(C(=O)CCl)c1ccc(Cl)cc1 (stereo not drawn)	18µM	?	?	?
O=C(c1ccc(Cl)cc1)c1ccc(Oc2cc(NN3CCCCC3)c([N+](=O)[O-])cc2[N+](=O)[O-])cc1	nt	?	nt	i
O=C(Cc1ccccc1)Nc1nonc1NC(=O)c1ccccc1	?	i	13µM	i
COc1ccc(-c2nc3ccccc3c(=O)[nH]2)cc1	?	i	12.6µM	i
O=C(CSc1nnc(-c2ccc(S(=O)(=O)N3CCCC3)cc2)o1)NCC1CCCO1 (stereo not drawn)	i	4µM	?	4.5µM
CC(=O)CSc1ccc(-c2nc3cc(C)c(C)cc3[nH]2)cn1	?	i	?	i
CCN(c1cccc(C)c1)S(=O)(=O)c1nnc(NC(=O)c2cccs2)s1	10µM	i	nt	i
COc1ccccc1NC(c1cccnc1)c1ccc2cccnc2c1O (stereo not drawn)	?	i	?	i
Cn1c(C(=O)N2CCN(c3nc4ccccc4s3)CC2)cc2sccc21	i	nt	i	nt
SMILES	LASV entry inh	Vaccinia mCherry	MARV entry inh	Vaccinia Venus
COc1ccc2c(c1)CO[C@H]([C@H](O)COC(C)=O)[C@H]2C=Cc1ccccc1	nt	nt	i	nt
CC1CC[C@@]2(OC1)OC1C(O)C3C4CC[C@H]5CC(O[C@@H]6O[C@@H](CO)[C@H](OC7OC(CO)C(O)C(OC8OCC(O)C(O)[C@H]8O)[C@@H]7O[C@@H]7OC(CO)[C@H](O)[C@@H](O[C@@H]8OC(CO)C(O)C(O)C8O)C7O)C(O)C6O)C(O)C[C@]5(C)C4CC[C@]3(C)C1C2C (stereo partly drawn)	nt	7.94µM	nt	8.91µM
CN(C)CCCNC(=O)c1ccc(-c2nc(-c3ccc(Cl)cc3)cs2)cc1	?	?	?	22µM
CCC1CN(CCNC(=O)c2ccnc(Cl)c2)Cc2cc(OC)ccc2O1 (stereo not drawn)	nt	i	nt	i
O=C(O)c1ccc(N/N=C/c2ccc(F)c(F)c2)cc1	6.31µM	i	7.08µM	i
Cc1ccccc1Nc1nc2nonc2nc1N1CCOCC1	i	i	?	i
C[N+]1(CCNC(=O)/C=N\O)CCCCC1	nt	nt	i	nt
Cc1ccc(-c2csc3ncnc(Sc4nnnn4C4CC4)c23)cc1	nt	i	nt	i
N#Cc1ccsc1NC(=O)CCc1ccccc1	nt	?	?	i
CN(Cc1ccccc1)C(=O)c1ccc(NC(=O)Cc2ccc(NC(=O)C3CCCN(C(=O)CCc4ccccc4)C3)cc2)cc1 (stereo not drawn)	nt	10µM	nt	?
Cc1ccc(Nc2cc(C)nc3c(C)cccc23)cc1	i	?	10µM	i
C=CCNc1nc(NCc2ccc(NC(C)=O)cc2)c2sc(-c3ccccc3)cc2n1	nt	i	nt	16µM

Assay outcomes from PubChem BioAssay.
